ATXN viability: Viability Counterscreen for Primary qHTS for Inhibitors of ATXN expression. 400,000 tested, 0.49% active. S2 cells (HEK-293 line with an ATXN2-luciferase reporter) viability, CellTiter-Fluor protease fluorescence, 24 h. Potency, µM (series often up to 56.7 µM), actives largely listed as cytotoxic; also: nearly all actives have a fitted effect of over 40% in size
TGFb SMAD3 inh: qHTS for Inhibitors of TGF-b; HepG2 CAGA-GFP TGF-b/SMAD3 reporter, GFP fluorescence, 18 h; TGF-beta stimulated, 500 pg/mL final; Potency, µM (doses to about 46.1 µM), inactives show top-dose activity, negative = inhibition, actives largely listed as inhibitors; 410,000 tested, 1.2% active; AID 588855, 2011; also: % is scaled to controls: 0 for no effect and ±100 for the full control effect; nearly all actives have a fitted effect of over 65% in size
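GFP signal (ex488/em500-530) from TGF-beta-stimulated HEPG2 CAGA-GFP cells, 500 pg/mL final, 18 h at 37 degrees C in DMEM plus 1% FBS, normalized to unstimulated and DMSO-stimulated controls.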
Nrf2 block: Nrf2 qHTS screen for inhibitors. A549 ARE-Fluc reporter, luciferase luminescence, 18-24 h. Potency, µM (doses to about 46 µM), without a hit: top-dose activity change, negative = inhibition, most hits filed as inhibitors. 360,000 tested, 2.1% active; also: % is scaled to controls: 0 for no effect and ±100 for the full control effect; nearly all actives have a fitted effect of over 60% in size
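Nrf2 function is reported as luminescence of an ARE-controlled luciferase in A549 cells. Compounds were tested at several concentrations, and a CellTiter-Fluor read on the same wells flagged cytotoxicity.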
A549 viability: Nrf2 qHTS screen for inhibitors: counterscreen for cytotoxicity; A549 ARE-Fluc cells, CellTiter-Fluor viability, 18-24 h; Potency, µM (top dose mostly 46 µM), without a hit: at the highest dose activity change, negative = cytotoxicity, hits mostly inhibitors; 390,000 tested, 0.16% active; also: % is scaled to controls: 0 for no effect and ±100 for the full control effect
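A549 ARE-Fluc cells in 5% FBS OPTI-MEM, 5000 cells/well, rested 2 h then exposed to compounds in concentration-response for 18-24 h at 37 °C. Viability by CellTiter-Fluor fluorescence (Ex 405/Em 525) after 30 min; luciferase luminescence (BugLite, 15 min, RT) read afterwards.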
HepG2 tox-1: qHTS for Inhibitors of TGF-b: Cytotox Counterscreen; HepG2 CAGA-GFP viability, ATP luminescence, 18 h; Potency, µM (titrated, usually from 46.1 µM), inactives show at the highest dose activity change, negative = cytotoxicity, usual class: cytotoxic; 410,000 tested, 0.76% active; AID 588856, 2011
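HepG2 CAGA-GFP cells (1000/well, DMEM with 1% FBS) received compound, then TGF-beta at 500 pg/mL final, and were incubated 18 hours at 37 degrees C. Viability was read by CellTiter-Glo luminescence. Media-only wells were set as complete cell-killing and DMSO as no toxicity.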
ATXN2 expr inh: Primary qHTS for Inhibitors of ATXN expression. Potency, µM (titrated, usually from 57 µM), without a hit: at the top dose activity change, negative = inhibition, most hits filed as inhibitors. HEK-293 ATXN2-luciferase reporter, luminescence, 24 h. 360,000 tested, 0.72% active; also: % is scaled to controls: 0 for no effect and ±100 for the full control effect; nearly all actives have a fitted effect of over 55% in size
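ATXN2-luciferase reporter cells (luciferase flanked by upstream and downstream ATXN2 gene portions) were treated 24 h at 37 °C with compounds at up to 57 uM. SteadyGlo luminescence gave expression; GF-AFC fluorescence gave viability.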
TGFb CAGA inh: qHTS for Inhibitors of TGF-b: Confirmation of Cherry Picks; shares compounds with TGFb SMAD3 inh; HepG2 CAGA-GFP TGF-b reporter, GFP fluorescence, 18 h; cells stimulated with TGF-beta, 500 pg/mL; Potency, µM (highest dose often 46.1 µM), for the others: top-dose activity, negative = inhibition, hits mostly inhibitors; 1,600 tested, 63% active; AID 720534, 2013; also: % is scaled to controls: 0 for no effect and ±100 for the full control effect; nearly all actives have a fitted effect of over 65% in size
HepG2 tox-2: qHTS for Inhibitors of TGF-b: Cytotox Counterscreen for Cherry Picks; shares compounds with TGFb SMAD3 inh; Potency, µM (titrated, usually from 46.1 µM), for the others: at the top dose activity, negative = cytotoxicity, usual class: inhibitors; HepG2 CAGA-GFP viability, ATP luminescence, 18 h; cells stimulated with TGF-beta, 500 pg/mL; 1,600 tested, 27% active; also: % is scaled to controls: 0 for no effect and ±100 for the full control effect; nearly all actives have a fitted effect of over 70% in size
CCL64 TGFb inh: qHTS for Inhibitors of TGF-b: CCL64 Cells Orthogonal Assay for Cherry Picks; Potency, µM (series often up to 46.1 µM), without a hit: at the top dose activity, negative = inhibition, usual class: inhibitors; 1,600 tested, 41% active; AID 720536, 2013; CCL64 CAGA-GFP reporter, TGF-b stimulated, GFP fluorescence, 18 h; shares compounds with TGFb SMAD3 inh; also: nearly all actives have a fitted effect of over 65% in size
COP TGFb inh: qHTS for Inhibitors of TGF-b: Hit Validation in HepG2 Cells using COP promoter; 1,600 tested, 3% active; HepG2 COP-GFP TGF-b reporter, GFP fluorescence, 18 h; cells stimulated by added recombinant TGF-beta; Potency, µM (doses to about 46.1 µM), for inactives: at the top dose activity, negative = inhibition, most hits filed as inhibitors; shares compounds with TGFb SMAD3 inh; also: nearly all actives have a fitted effect of over 70% in size
Active calls of the source: *; i = inactive; ? = inconclusive; / = no result shown; ! = not confirmed by another sample. A selection: hits, their analogues and other compounds. The true share with any hit is near 3.8%. Calls follow the shape of the dose curve; as a rule, active = well fitted curve in the direction sought with a large enough effect; inconclusive = small, poorly fitted or top-dose-only effect, or another doubt; inactive = no such curve, though single readings can be large; an effect the other way counts as inactive or inconclusive. Potency is read from the fitted curve at half-maximal effect.

SMILES	ATXN viability	TGFb SMAD3 inh	Nrf2 block	A549 viability	HepG2 tox-1	ATXN2 expr inh	TGFb CAGA inh	HepG2 tox-2	CCL64 TGFb inh	COP TGFb inh
COc1cc2cnc(-c3cccnc3)cc2cc1OC	i	-7.7%	-25.8%	3.0%	4.0%	7.7%	/	/	/	/
Cc1ccc2nc(-c3ccc(O)c(O)c3)cn2c1	i	-9.9%	?	0.0%	-16.0%	?	/	/	/	/
Cc1ccc(S(=O)(=O)N/N=C2/CC(c3ccccc3)Oc3ccccc32)cc1[N+](=O)[O-] (centres undefined)	i	-17.0%	?	-15.5%	-30.8%	12.8%	/	/	/	/
O=C(/C(=C/c1ccc(Cl)cc1)c1nc2ccccc2[nH]1)c1cccs1	3.55µM*	5.01µM*	?	-5.8%	-105.9%	?	3.26µM*	2.59µM*	4.11µM*	-19.7%
O=C(Nc1ccc(F)c(Cl)c1)C1Cc2c(-c3ccc(Cl)cc3)ccnc2O1 (centres undefined)	?	15.8µM*	/	/	-19.1%	?	10.3µM*	?	18.4µM*	81.5%
OCc1ccc(-c2nn(Cc3ccccc3)c3ccccc23)o1	?	2.82µM*	2.5%	-5.9%	-49.8%	?	1.03µM*	0.651µM*	?	4.9%
Cc1cccc(NC(=O)/C=C/c2ccc([N+](=O)[O-])s2)c1	8.91µM*	?	-6.0%	-27.5%	-63.4%	8.91µM*	?	5.17µM*	2.59µM*	40.8%
CC(=O)c1c(C)oc2ccc(N(C(=O)c3ccncc3)S(=O)(=O)c3ccc(F)cc3C)cc12	i	?	?	-8.4%	-24.3%	?	/	/	/	/
COc1ccc(CC(=O)NCc2nc3cccnc3n2Cc2ccc(C)cc2)cc1OC	/	-24.5%	/	-2.3%	-29.0%	/	/	/	/	/
CCOc1ccc(-c2nonc2NC(=O)c2oc3ccc(F)cc3c2C)cc1	?	?	7.3%	3.6%	-16.0%	-16.4%	/	/	/	/
O=C(/C=C/c1ccccc1)CCN1CCOCC1	?	7.08µM*	-3.8%	-3.7%	10µM*	?	2.59µM*	7.31µM*	10.3µM*	?
CC(=O)Nc1ccc2sn(-c3ccccc3)c(=O)c2c1	?	?	/	/	-56.6%	-27.0%	/	/	/	/
O=C(NNC(=O)c1ccc([N+](=O)[O-])o1)c1ccccc1	?	7.94µM*	/	?	-26.1%	-24.0%	16.4µM*	18.4µM*	3.3%	51.8%
O=C1CCCN1CCCNc1nc(NCc2ccccc2)nc2ccsc12	i	3.16µM*	/	/	-37.1%	-8.6%	2.91µM*	7.31µM*	5.17µM*	48.4%
COc1ccc2c(c1)-c1nc(-n3ncc(C(=O)NCc4cccnc4)c3C3CC3)ncc1CC2	i	/	/	/	/	/	/	/	/	/
CC(C)(C)c1cc(CCC(=O)NCC2CCCO2)cc(C(C)(C)C)c1O (centres undefined)	i	-11.1%	-18.2%	0.2%	-7.6%	1.9%	/	/	/	/
COc1ccc(-c2ccc3ncnc(NCc4nc(C)cs4)c3c2)cc1OC	/	/	?	3.8%	/	/	/	/	/	/
CCCc1cc(=O)[nH]c(/N=C(/NC(=O)c2ccccc2)Nc2ccc3c(c2)OCCO3)n1	i	10.0%	2.9%	-0.7%	3.8%	-16.3%	/	/	/	/
COc1ccc(-c2csc(NC(=O)c3ccccc3NS(=O)(=O)c3ccc(C)cc3)n2)cc1	i	3.55µM*	16.4µM*	?	-44.1%	?	6.51µM*	9.2µM*	5.17µM*	45.9%
CN(C)S(=O)(=O)c1ccc(C(=O)Nc2nnc(-c3cccs3)o2)cc1	?	-12.5%	?	-4.3%	-32.4%	/	/	/	/	/
NC(=O)c1oc2ccccc2c1NC(=O)c1ccc([N+](=O)[O-])o1	?	7.08µM*	?	-15.1%	-31.1%	?	4.61µM*	23.1µM*	?	51.5%
N#Cc1c(NC(=O)c2ccc([N+](=O)[O-])o2)sc2c1CCC2	?	?	6.8%	?	-25.3%	?	11.6µM*	9.2µM*	14.6µM*	33.3%
O=C(O)c1cncc(C#CCC2CCCCC2)c1	i	8.4%	7.7%	-15.3%	1.7%	61.0%	/	/	/	/
CCOC(=O)c1c(C)c(C(=O)NCCc2ccc(OC)cc2)c(C)n1CC	?	-27.8%	-2.3%	2.6%	-18.7%	-22.6%	/	/	/	/
CC(=O)Nc1ccc(-c2ccnc3c2CC(C(=O)Nc2ccc(Cl)c(C(F)(F)F)c2)O3)cc1 (centres undefined)	?	14.1µM*	/	/	-20.1%	?	8.2µM*	?	23.1µM*	59.0%
COC(=O)c1ccc(Oc2cc(C)nc(NCc3ccccc3)n2)cc1	i	-2.2%	-11.4%	-9.8%	-13.1%	-7.1%	/	/	/	/
COc1ccccc1-c1cc(NC=O)c2ncc(-c3cccc(C(=O)N(C)C)c3)n2c1	?	7.94µM*	/	/	-7.4%	0.0%	5.17µM*	-26.2%	?	10.4%
